PubChem BioAssay (Tox21)
Results filed as inconclusive are left out. Active and inactive are the calls of the source. Unless noted, the call rests on the fitted dose curve; in most records, active means well fitted curve in the direction sought with a large enough effect in the repeat runs; inconclusive means weak or mixed curves; inactive means no such curve, though single readings can be large; an effect the other way counts as inactive or inconclusive.

Assays:
[1] = biological target: Thyrotropin-releasing hormone receptor (Homo sapiens) (UniProt P34981); assay: qHTS assay to identify small molecule agonists of the thyrotropin-releasing hormone receptor (TRHR) signaling pathway (AID 1346891; calls by dose curve;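 further: HEK293 cells expressing TRHR with calcium dye readout; series mostly up to about 58 µM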)
Chain of Thyrotropin-releasing hormone receptor (Homo sapiens) (P34981 whole entry, looked up): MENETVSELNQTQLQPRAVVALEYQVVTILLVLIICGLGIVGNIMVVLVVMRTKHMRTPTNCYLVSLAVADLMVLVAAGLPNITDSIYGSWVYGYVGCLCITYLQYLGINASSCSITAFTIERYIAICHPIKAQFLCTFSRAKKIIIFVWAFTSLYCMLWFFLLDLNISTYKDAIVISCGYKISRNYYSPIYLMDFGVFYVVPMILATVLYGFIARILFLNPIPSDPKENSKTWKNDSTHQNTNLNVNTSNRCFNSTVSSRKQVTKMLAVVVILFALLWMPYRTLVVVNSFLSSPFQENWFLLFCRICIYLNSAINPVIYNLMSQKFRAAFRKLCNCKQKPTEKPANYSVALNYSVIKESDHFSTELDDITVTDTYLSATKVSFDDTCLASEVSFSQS
Procedure, shortened: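 Agonist-mode calcium mobilisation screen: TRHR-transfected HEK293 cells cultured overnight (18 h), dye-loaded for 2 h at 37 °C, exposed to compounds, and monitored by fluorescence for 3 min.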

[2] = Caspase-3/7 induction in HepG2 cells by small molecules, qHTS assay (AID 1346978); further: nearly all actives have a fitted effect of over 15% in size
Procedure, shortened: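 Caspase-3/7 induction was measured by Caspase-Glo 3/7 luminescence (30 min, room temperature) after a 17 hr compound exposure of wild-type HepG2 cells seeded at 2,000 per well and pre-incubated 5 hr.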

[3] = Caspase-3/7 induction in CHO-K1 cells by small molecules, qHTS cell viability counter screen (AID 1346979); further: nearly all actives have a fitted effect of over 35% in size; further: potency means the concentration at half of the fitted maximal effect
Procedure, shortened: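 In the same wells as the caspase read, viability of compound-treated wild-type CHO-K1 cells was assessed using CellTiter-Fluor, added after 16hr at 37C and measured by fluorescence following 1hr further incubation.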

[4] = Caspase-3/7 induction in CHO-K1 cells by small molecules, qHTS assay (AID 1346980); further: nearly all actives have a fitted effect of over 15% in size; further: potency means the concentration at half of the fitted maximal effect
Procedure, shortened: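 Luminescent Caspase-Glo 3/7 read (30min, room temperature) quantified apoptosis induction. Cells were wild-type CHO-K1, treated with compound for 17hr at 37 C and 5% CO2.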

[5] = Caspase-3/7 induction in HepG2 cells by small molecules, qHTS cell viability counter screen (AID 1346981); further: nearly all actives have a fitted effect of over 30% in size; further: potency means the concentration at half of the fitted maximal effect
Procedure, shortened: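 Viability determined by CellTiter-Fluor fluorescence in HepG2 wells also used for the luminescent Caspase-Glo 3/7 read. Compounds were present for 16 hr at 37 C, 5% CO2 before reagent addition.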

[6] = biological target: Nuclear receptor subfamily 1 group I member 2 (Homo sapiens) (UniProt O75469); assay: Human pregnane X receptor (PXR) small molecule agonists, qHTS assay (AID 1346982); further: nearly all actives have a fitted effect of over 35% in size; further: potency means the concentration at half of the fitted maximal effect
Chain of Nuclear receptor subfamily 1 group I member 2 (Homo sapiens) (O75469 whole entry, looked up): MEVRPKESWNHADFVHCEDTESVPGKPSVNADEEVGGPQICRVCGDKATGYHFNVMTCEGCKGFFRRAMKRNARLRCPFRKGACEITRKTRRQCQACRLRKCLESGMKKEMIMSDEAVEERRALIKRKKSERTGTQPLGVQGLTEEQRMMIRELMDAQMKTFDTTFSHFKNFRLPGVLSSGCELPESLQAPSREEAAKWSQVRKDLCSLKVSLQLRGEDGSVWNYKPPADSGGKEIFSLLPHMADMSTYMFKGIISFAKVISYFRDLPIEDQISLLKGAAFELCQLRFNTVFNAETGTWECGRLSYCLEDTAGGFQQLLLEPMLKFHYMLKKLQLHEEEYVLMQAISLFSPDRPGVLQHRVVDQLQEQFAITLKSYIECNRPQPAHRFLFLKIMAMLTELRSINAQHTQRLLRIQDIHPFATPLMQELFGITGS
Procedure, shortened: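 Compound-induced hPXR transactivation of a CYP3A4 luciferase reporter was scored in HepG2 PXR-Luc cells over 24 hr at 37 C, 5% CO2, by luminescence.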

[7] = Human pregnane X receptor (PXR) small molecule agonists, qHTS cell viability counter screen (AID 1346977); further: nearly all actives have a fitted effect of over 50% in size; further: potency means the concentration at half of the fitted maximal effect
Procedure, shortened: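 Measures live-cell protease fluorescence (CellTiter-Fluor) in PXR-Luc HepG2 cells treated 24hr with compounds at 37C. Cells had 5hr to attach before pin transfer of DMSO solutions.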

[8] = biological target: Nuclear receptor subfamily 1 group I member 2 (Rattus norvegicus) (UniProt Q9R1A7); assay: Rat pregnane X receptor (rPXR) activation by small molecules, qHTS assay (AID 1346983); conditions: rPXR luciferase reporter cells, One-Glo luminescence, 24 h; max activation: hits give high values; further: nearly all actives have a fitted effect of over 20% in size
Chain of Nuclear receptor subfamily 1 group I member 2 (Rattus norvegicus) (Q9R1A7 whole entry, looked up): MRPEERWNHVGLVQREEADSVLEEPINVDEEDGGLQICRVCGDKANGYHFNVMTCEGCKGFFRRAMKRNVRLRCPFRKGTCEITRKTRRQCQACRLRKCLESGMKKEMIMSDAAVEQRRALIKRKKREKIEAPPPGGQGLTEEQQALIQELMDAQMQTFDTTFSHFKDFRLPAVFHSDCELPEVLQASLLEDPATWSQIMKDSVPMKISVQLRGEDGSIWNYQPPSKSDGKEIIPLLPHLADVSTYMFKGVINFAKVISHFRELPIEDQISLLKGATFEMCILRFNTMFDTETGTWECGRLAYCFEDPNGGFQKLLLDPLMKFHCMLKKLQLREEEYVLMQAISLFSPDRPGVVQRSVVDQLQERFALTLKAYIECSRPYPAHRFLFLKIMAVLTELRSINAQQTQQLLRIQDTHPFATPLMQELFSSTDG
Procedure, shortened: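 Luminescent readout (One-Glo luciferase, 30 min room temperature) followed 24 hr compound treatment at 37 C of rPXR cells plated 2,000 per well and preincubated 5hr; qHTS format with compounds delivered in DMSO.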

[9] = biological target: Nuclear receptor subfamily 1 group I member 2 (Homo sapiens) (UniProt O75469); assay: CYP3A4 induction through human pregnane X receptor (PXR) by small molecules, qHTS assay (AID 1346984); further: nearly all actives have a fitted effect of over 40% in size
Procedure, shortened: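 Readings come from a luciferase reporter: DPX-2 cells, which are HepG2 cotransfected with PXR and a CYP3A4-promoter construct, were exposed to test compounds for 24 h at 37C before One-Glo detection.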

[10] = biological target: Nuclear receptor subfamily 1 group I member 2 (Homo sapiens) (UniProt O75469); assay: Human pregnane X receptor (PXR) activation by small molecules, qHTS assay (AID 1346985); further: nearly all actives have a fitted effect of over 40% in size
Procedure, shortened: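 DPX-2 cells (HepG2 co-transfected with a PXR response element and a CYP3A4-promoter luciferase construct) were seeded at 2,000 per well, rested 5 hr at 37C, then exposed to DMSO-dissolved compounds for 24 hr. Activation was read as luciferase luminescence.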
On the % scale 0 is the no-effect control and ±100 the full control effect.

IC(I)=C(I)I
active: Potency [3] 4.86 µM | Potency [4] 4.86 µM | Potency [5] 68.6 µM | Potency [6] 4.86 µM
inactive: Potency [1] | Potency [2]

NS(=O)(=O)C(F)(F)C(F)(F)C(F)(F)C(F)(F)C(F)(F)C(F)(F)C(F)(F)C(F)(F)F
inactive: Potency [1] | Potency [2] | Potency [3] | Potency [4] | Potency [5]

Clc1cccc2ccccc12
inactive: Potency [1] | Potency [2] | Potency [3] | Potency [4] | Potency [5] | Potency [6]

O=C1C(=O)c2cccc3cccc1c23
inactive: Potency [1] | Potency [7] | Potency [4] | Potency [5]
active: Potency [3] 21.7 µM

COCC(C)N(C(=O)CCl)c1c(C)csc1C (stereo unspecified)
inactive: Potency [1] | Potency [7] | Potency [2] | Potency [5] | max activation [8] -3.61% | Potency [9] | Potency [10]

O=C(O)CC(Cl)C(=O)O (stereo unspecified)
inactive: Potency [1] | Potency [2] | Potency [3] | Potency [4] | Potency [5] | Potency [6]

C/C(=C\c1ccccc1)[N+](=O)[O-]
inactive: Potency [1] | Potency [4]
active: Potency [7] 43.3 µM | Potency [3] 10.9 µM | Potency [5] 68.6 µM | Potency [6] 24.3 µM

COP(=S)(Oc1cc(Cl)c(Br)cc1Cl)c1ccccc1 (stereo unspecified)
inactive: Potency [1] | Potency [7] | Potency [2] | Potency [5]
active: Potency [6] 24.3 µM

O=C(CBr)c1ccccc1
inactive: Potency [1] | Potency [7] | Potency [2] | Potency [5] | Potency [6]

O=C(CBr)Nc1ccc(Cl)cc1C(=O)c1ccccc1F
inactive: Potency [1] | Potency [2] | Potency [3] | Potency [4] | Potency [5]

Nc1ccc([N+](=O)[O-])cc1[N+](=O)[O-]
active: Potency [3] 47.3 µM | Potency [5] 47.3 µM
inactive: Potency [1] | Potency [2] | Potency [4] | Potency [6]

COc1cc(Cl)c(OC)cc1Cl
inactive: Potency [1] | Potency [2] | Potency [3] | Potency [4] | Potency [5] | Potency [6]

C=CC(=O)OCCCCO
active: Potency [3] 54.5 µM
inactive: Potency [1] | Potency [2]

COC(=O)C(C)N(C(=O)Cc1ccccc1)c1c(C)cccc1C (stereo unspecified)
inactive: Potency [1] | Potency [2] | Potency [3] | Potency [4] | Potency [5]
active: Potency [6] 10.9 µM

COc1nn(C(=O)NS(=O)(=O)c2ccccc2OC(F)(F)F)c(=O)n1C
inactive: Potency [1] | Potency [2] | Potency [3] | Potency [4] | Potency [5]

O=C(CBr)OCc1ccccc1
inactive: Potency [1] | Potency [2] | Potency [3] | Potency [4] | Potency [5] | Potency [6]

CC1(C)CCC(Cc2ccc(Cl)cc2)C1(O)Cn1cncn1 (stereo unspecified)
active: Potency [3] 68.6 µM
inactive: Potency [1] | Potency [2] | Potency [4]

CC1(C)[C@H](C=C(Cl)Cl)[C@@H]1C(=O)O[C@@H](C#N)c1cccc(Oc2ccccc2)c1
inactive: Potency [1] | Potency [2] | Potency [3] | Potency [4] | Potency [5]
active: Potency [6] 4.33 µM

Cc1cc(=O)[nH]o1
inactive: Potency [1] | Potency [2] | Potency [3] | Potency [4] | Potency [5]

O=C(Nc1ccccc1)Nc1cnns1
active: Potency [3] 54.4 µM
inactive: Potency [1] | Potency [2] | Potency [4] | Potency [5]

CC(=O)c1cc2c(cc1C)C(C)(C)C(C)CC2(C)C (stereo unspecified)
inactive: Potency [1] | Potency [7] | Potency [5]
